Assay [1] deals with High affinity nerve growth factor receptor (Homo sapiens) (UniProt P04629). The conditions noted are these: at 1 µM.
Assay [2] has as its target BDNF/NT-3 growth factors receptor (Homo sapiens) (UniProt Q16620). The conditions noted are these: at 0.1 µM.
The target is the same in assay [3]. The conditions noted are these: at 1 µM.
Assay [4] deals with NT-3 growth factor receptor (Homo sapiens) (UniProt Q16288). The conditions noted are these: at 0.1 µM.
Assay [5] shares this target. The settings on record: at 1 µM.
Assay [6] deals with T1, Tyrosine-protein kinase TXK (Homo sapiens) (UniProt P42681).
T1 sequence (whole entry): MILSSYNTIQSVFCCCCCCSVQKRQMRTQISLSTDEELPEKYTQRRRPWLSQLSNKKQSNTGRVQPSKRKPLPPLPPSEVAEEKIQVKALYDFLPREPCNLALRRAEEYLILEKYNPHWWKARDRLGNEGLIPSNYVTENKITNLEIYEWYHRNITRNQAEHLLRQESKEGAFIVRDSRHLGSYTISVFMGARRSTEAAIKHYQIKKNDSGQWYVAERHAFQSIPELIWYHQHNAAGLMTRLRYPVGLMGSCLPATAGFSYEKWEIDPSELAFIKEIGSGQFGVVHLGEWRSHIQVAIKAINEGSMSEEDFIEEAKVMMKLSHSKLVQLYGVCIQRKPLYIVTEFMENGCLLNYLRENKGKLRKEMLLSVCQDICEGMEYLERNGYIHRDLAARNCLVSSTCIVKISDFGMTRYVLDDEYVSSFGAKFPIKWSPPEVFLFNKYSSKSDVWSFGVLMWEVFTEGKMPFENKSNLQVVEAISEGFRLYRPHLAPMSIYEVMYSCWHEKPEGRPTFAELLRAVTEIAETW
The settings on record: at 0.1 µM.

Assay [7] has as its target T1, Tyrosine-protein kinase TXK (Homo sapiens). The settings on record: at 1 µM.
Assay [8] concerns the target Non-receptor tyrosine-protein kinase TYK2 (Homo sapiens) (UniProt P29597). The settings on record: at 0.1 µM.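 Further: each value is a mean of the inhibition readings.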
Assay [9] concerns the target T2, Dual specificity protein kinase TTK (Homo sapiens) (UniProt P33981).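 Further: reported figures are mean TTK inhibition at 1 µM.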
T2 sequence (whole entry): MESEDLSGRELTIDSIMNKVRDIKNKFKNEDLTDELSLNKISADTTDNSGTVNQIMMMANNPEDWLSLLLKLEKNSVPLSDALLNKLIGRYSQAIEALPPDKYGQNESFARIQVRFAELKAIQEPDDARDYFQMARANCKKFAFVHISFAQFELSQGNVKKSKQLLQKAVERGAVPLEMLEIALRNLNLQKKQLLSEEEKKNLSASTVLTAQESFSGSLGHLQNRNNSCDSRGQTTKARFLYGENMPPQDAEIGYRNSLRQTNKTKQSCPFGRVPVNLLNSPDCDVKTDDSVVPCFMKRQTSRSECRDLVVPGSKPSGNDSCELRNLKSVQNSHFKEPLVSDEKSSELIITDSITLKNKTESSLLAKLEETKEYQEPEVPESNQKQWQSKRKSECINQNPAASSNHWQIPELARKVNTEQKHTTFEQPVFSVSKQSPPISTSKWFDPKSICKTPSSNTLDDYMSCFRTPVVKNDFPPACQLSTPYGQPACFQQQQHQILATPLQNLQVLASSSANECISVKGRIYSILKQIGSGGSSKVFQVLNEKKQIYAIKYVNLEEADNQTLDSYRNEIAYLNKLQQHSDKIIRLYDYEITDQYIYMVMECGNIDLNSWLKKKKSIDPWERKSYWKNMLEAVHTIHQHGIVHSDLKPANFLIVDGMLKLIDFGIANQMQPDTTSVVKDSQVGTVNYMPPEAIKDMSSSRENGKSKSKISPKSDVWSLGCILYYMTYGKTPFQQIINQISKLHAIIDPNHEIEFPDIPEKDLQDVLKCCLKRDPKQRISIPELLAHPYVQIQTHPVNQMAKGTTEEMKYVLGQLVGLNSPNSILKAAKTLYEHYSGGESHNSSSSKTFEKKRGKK
The settings on record: at 1 µM.

The target in assay [10] is T3, Aurora kinase A (Homo sapiens) (UniProt O14965).
T3 sequence (whole entry): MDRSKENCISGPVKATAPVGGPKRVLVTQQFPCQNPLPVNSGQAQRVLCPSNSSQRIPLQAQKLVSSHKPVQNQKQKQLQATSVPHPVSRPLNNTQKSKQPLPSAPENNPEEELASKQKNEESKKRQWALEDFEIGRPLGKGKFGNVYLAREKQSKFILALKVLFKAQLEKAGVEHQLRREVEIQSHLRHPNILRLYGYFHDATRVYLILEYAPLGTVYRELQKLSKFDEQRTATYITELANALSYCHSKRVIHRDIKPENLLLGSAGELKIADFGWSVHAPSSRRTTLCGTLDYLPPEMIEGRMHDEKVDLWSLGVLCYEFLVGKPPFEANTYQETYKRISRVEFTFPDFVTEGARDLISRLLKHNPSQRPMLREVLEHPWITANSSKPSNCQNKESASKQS
The conditions noted are these: at 0.1 µM.

Assay [11] has as its target T3, Aurora kinase A (Homo sapiens). The settings on record: at 1 µM.
For assay [12], the target named is Aurora kinase B (Homo sapiens) (UniProt Q96GD4). The conditions noted are these: at 0.1 µM.
For assay [13] the target is unchanged. The conditions noted are these: at 1 µM.
The target in assay [14] is T4, Aurora kinase C (Homo sapiens) (UniProt Q9UQB9).
T4 sequence (whole entry): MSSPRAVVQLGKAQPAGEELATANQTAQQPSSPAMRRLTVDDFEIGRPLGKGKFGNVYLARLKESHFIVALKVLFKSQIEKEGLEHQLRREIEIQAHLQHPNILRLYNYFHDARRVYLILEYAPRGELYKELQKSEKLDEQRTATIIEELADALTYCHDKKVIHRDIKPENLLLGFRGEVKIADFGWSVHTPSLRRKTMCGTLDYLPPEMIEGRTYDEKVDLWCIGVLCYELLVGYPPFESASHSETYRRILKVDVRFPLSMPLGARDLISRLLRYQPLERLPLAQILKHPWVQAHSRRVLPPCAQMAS
The settings on record: at 0.1 µM.

The target of assay [15] is T4, Aurora kinase C (Homo sapiens). The conditions noted are these: at 1 µM.
The target in assay [16] is Serine/threonine-protein kinase 10 (Homo sapiens) (UniProt O94804). The settings on record: at 0.1 µM.
Assay [17] has the same target. The conditions noted are these: at 1 µM.
The target in assay [18] is T5, Mitogen-activated protein kinase kinase kinase kinase 2 (Homo sapiens) (UniProt Q12851).
T5 sequence (whole entry): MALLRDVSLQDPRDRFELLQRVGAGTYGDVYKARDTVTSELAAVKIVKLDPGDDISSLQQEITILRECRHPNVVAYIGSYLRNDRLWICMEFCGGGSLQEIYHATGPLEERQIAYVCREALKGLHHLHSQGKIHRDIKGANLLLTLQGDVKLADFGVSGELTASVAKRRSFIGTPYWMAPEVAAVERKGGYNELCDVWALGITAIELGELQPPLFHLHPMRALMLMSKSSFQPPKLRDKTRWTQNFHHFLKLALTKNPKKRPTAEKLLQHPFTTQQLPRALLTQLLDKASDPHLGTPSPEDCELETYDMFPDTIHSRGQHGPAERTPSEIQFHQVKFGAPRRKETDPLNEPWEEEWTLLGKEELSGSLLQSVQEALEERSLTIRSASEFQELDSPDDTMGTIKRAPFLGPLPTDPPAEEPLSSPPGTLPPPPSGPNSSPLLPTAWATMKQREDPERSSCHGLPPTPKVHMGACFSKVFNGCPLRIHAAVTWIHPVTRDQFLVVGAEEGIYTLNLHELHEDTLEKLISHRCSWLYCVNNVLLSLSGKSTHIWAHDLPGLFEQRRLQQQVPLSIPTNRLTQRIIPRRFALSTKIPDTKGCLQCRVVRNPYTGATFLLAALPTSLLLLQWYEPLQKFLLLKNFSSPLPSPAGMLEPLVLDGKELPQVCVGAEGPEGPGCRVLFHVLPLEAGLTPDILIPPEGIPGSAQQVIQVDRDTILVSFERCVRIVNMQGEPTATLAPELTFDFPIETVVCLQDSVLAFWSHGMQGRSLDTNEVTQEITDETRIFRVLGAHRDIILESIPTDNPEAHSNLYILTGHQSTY
The conditions noted are these: at 0.1 µM.

Assay [19] concerns the target T5, Mitogen-activated protein kinase kinase kinase kinase 2 (Homo sapiens). The conditions noted are these: at 1 µM.
Assay [20] deals with Mitogen-activated protein kinase kinase kinase kinase 4 (Homo sapiens) (UniProt O95819). The conditions noted are these: at 0.1 µM.
Sequence of Mitogen-activated protein kinase kinase kinase kinase 4 (Homo sapiens) (O95819 2-1239 limits assumed): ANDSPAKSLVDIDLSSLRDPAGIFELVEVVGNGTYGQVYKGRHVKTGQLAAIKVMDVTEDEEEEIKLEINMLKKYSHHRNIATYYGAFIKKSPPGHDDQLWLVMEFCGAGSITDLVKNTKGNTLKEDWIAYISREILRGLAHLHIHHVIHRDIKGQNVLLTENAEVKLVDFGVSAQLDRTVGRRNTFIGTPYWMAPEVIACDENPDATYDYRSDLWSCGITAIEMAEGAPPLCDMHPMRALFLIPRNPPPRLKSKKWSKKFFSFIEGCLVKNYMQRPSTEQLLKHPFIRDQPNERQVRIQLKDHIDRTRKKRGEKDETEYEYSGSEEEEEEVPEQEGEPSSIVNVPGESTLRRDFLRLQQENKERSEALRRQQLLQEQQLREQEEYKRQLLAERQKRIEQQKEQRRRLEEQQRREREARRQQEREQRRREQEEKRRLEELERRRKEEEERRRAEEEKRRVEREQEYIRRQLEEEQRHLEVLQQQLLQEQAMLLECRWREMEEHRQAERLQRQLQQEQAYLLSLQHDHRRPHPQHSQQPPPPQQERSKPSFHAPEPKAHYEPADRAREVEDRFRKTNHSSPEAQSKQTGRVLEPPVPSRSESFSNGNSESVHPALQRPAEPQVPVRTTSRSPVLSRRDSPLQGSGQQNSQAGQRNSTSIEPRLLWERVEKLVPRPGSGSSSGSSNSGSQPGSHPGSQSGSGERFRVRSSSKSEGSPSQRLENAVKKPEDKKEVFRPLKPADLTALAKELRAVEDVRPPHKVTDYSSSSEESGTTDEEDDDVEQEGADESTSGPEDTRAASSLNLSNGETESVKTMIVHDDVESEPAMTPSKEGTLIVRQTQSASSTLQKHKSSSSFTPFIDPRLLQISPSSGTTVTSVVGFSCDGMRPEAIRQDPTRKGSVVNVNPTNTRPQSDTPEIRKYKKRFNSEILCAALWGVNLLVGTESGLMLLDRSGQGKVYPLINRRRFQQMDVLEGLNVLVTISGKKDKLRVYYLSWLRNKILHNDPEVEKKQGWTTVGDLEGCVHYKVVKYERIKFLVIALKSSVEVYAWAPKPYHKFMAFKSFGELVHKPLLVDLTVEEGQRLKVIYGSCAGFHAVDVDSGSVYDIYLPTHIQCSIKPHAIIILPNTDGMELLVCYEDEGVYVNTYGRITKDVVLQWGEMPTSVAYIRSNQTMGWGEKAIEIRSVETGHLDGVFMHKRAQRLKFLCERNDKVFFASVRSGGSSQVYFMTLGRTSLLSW

Sequence of Aurora kinase B (Homo sapiens) (Q96GD4 whole entry): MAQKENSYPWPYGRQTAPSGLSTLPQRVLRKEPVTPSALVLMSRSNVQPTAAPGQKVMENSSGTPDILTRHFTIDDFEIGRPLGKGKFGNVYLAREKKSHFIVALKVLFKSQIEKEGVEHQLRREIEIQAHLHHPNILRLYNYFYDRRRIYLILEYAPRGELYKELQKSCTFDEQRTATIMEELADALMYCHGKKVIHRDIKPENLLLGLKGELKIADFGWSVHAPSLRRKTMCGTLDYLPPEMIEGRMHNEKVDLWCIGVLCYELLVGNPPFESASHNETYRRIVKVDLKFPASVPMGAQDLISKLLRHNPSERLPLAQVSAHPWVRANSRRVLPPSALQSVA
Sequence of NT-3 growth factor receptor (Homo sapiens) (Q16288 32-839 limits assumed): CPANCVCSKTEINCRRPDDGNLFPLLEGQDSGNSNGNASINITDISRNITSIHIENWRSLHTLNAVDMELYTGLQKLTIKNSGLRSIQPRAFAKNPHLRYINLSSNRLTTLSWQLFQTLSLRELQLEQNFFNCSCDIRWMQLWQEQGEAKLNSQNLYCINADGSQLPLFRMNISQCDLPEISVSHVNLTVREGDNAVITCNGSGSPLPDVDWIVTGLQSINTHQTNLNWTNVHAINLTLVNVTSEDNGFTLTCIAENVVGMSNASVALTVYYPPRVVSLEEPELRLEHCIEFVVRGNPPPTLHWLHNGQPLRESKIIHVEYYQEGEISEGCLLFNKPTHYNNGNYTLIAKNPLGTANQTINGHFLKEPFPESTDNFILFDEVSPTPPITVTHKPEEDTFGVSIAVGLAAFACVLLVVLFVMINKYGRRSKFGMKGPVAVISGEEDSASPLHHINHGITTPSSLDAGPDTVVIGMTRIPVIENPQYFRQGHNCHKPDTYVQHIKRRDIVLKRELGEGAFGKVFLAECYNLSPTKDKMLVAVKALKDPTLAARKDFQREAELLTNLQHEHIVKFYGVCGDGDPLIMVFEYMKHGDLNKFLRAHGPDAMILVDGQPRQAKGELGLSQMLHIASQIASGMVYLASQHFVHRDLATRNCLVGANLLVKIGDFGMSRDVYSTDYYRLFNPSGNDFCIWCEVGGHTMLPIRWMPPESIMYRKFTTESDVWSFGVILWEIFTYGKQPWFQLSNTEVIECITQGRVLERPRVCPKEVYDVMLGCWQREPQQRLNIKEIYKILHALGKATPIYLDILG
Sequence of Non-receptor tyrosine-protein kinase TYK2 (Homo sapiens) (P29597 whole entry): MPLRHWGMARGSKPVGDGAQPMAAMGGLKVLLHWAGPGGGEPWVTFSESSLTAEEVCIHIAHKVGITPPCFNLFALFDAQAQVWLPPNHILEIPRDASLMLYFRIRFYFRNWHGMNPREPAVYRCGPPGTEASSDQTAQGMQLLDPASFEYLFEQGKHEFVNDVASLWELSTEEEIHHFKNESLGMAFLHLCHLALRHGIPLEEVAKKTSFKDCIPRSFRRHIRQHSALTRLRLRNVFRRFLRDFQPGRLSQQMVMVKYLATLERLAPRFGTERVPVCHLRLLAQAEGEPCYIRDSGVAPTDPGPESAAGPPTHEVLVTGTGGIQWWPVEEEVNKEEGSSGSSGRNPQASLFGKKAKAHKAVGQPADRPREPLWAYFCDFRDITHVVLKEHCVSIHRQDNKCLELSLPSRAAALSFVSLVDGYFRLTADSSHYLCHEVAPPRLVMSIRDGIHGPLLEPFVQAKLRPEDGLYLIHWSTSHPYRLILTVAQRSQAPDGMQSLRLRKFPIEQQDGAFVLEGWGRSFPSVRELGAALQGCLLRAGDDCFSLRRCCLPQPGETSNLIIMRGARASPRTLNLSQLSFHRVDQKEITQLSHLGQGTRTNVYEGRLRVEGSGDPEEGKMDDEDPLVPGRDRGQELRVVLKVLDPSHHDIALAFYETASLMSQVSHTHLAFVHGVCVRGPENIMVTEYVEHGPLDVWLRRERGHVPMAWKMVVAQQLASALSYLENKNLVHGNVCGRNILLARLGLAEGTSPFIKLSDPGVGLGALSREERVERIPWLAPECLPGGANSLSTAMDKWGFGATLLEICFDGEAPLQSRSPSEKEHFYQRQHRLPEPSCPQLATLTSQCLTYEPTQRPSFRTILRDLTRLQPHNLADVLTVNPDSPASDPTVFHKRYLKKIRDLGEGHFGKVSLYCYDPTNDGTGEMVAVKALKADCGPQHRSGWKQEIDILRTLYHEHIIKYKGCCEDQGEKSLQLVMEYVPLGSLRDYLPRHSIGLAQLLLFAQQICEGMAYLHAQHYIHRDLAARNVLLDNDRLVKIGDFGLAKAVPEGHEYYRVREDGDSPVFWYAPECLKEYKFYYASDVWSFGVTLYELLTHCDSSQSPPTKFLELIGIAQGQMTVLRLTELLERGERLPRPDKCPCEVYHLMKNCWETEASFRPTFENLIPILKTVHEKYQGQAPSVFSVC
Sequence of High affinity nerve growth factor receptor (Homo sapiens) (P04629 33-796 limits assumed): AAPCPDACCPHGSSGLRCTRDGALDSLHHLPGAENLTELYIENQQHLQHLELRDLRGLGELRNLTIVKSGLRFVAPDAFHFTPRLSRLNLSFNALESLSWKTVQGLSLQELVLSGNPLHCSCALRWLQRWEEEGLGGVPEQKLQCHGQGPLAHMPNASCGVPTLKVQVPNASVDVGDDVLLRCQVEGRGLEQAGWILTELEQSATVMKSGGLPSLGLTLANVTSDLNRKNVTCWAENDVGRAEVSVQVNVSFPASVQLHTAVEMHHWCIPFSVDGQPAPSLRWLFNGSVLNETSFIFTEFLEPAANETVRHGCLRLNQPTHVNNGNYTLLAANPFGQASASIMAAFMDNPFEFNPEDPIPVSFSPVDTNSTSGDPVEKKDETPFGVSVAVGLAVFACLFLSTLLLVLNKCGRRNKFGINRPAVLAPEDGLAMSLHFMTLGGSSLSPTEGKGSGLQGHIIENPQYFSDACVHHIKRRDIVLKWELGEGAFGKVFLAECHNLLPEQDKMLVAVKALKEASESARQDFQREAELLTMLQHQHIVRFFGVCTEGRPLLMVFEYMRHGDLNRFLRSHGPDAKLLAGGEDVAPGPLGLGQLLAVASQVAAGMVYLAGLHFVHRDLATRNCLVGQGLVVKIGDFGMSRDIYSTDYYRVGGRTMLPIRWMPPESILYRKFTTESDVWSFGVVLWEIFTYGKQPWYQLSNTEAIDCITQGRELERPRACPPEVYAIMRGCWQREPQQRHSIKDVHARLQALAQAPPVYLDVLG

For the molecule `c1ccc(-c2n[nH]cc2-c2ccnc(-c3ccc(OCCn4ccnc4)cc3)c2)nc1`, the inhibition (in general, the change of the read-out against control, counted positive when it falls) in assay [1] is 3.78%; in [2], 0.64%; in assay [3], 4.04%; in [4], 0.02%; in assay [5], 4.91%; in assay [6], 0.7%. Also, the inhibition amounted to 4.37% in [7]; 1.04% in [8]; 10.7% in [9]; 1.14% in [10]; 11.1% in assay [11]; 1.69% in assay [12]. In addition, the inhibition in [13] amounted to 15.1%; in [14] it was 1.04%; in assay [15], 7.73%; in assay [16], 2.54%; in [17], 4.01%; in [18], 3.67%. The inhibition in [19] is 7.08%; in assay [20] it was 42.6%.
On to `CNC(=O)c1sc(-n2cnc3cc(OC)c(OC)cc32)cc1OCc1ccccc1C(F)(F)F`, for which the inhibition in assay [1] was 4.9%; in [2] it was 1.8%; in assay [3] it was 4.02%; in assay [4], 3.06%; in assay [5], 6.32%; in assay [6], 5.54%. Also, the inhibition in assay [7] was 11.5%; in assay [8], -2.35%; in [9] it was 7.09%; in assay [10], 3.14%; in [11] it was 4.37%; in [12], 6.28%. For the same molecule, the inhibition turned out to be 16.6% in assay [13]; 5.07% in assay [14]; 20.8% in assay [15]; 10.4% in [16]; 31.6% in [17]; 3.26% in assay [18]. In addition, the inhibition turned out to be 7.14% in assay [19] and 8.53% in [20].
For `CCn1c(-c2nonc2N)nc2cncc(C(=O)NCCNC)c21`, the inhibition in [1] is 3.09%; in assay [2], 3.03%; in assay [3], 5.31%; in assay [4], 3.96%; in assay [5], 3.4%; in [6], -1.02%. In addition, the inhibition is 1.12% in assay [7]; -3.39% in assay [8]; 10.5% in [9]; 3.09% in [10]; 5.14% in [11]; 2.77% in [12]. Besides, the inhibition in assay [13] was 1.83%; in assay [14] it was 0.6%; in [15] it was 5.56%; in assay [16] it was 11.8%; in [17], 18%; in [18], 0.67%. Besides, the inhibition in assay [19] turned out to be 3.62%; in assay [20], 4.46%.
In the case of `Fc1cccc(COc2ccc(Nc3ncncc3C#Cc3ccccc3)cc2Cl)c1`, the inhibition in [1] worked out at 2.13%; in [2], 2.56%; in assay [3] it was 5.8%; in assay [4] it was 2.81%; in [5], 6.63%; in assay [6], 1.94%. Moreover, the inhibition is 3.56% in [7]; -4.7% in assay [8]; 8.47% in assay [9]; 2.33% in assay [10]; 9% in [11]; -1.58% in [12]. Further, the inhibition in [13] was 6%; in assay [14] it was 1.15%; in assay [15] it was -2.38%; in assay [16], 2.78%; in assay [17], 11.7%; in assay [18], 0.81%. In addition, the inhibition in assay [19] was 0.54%; in assay [20] it was 6.19%.
In the case of `Cc1cc(O)cc(C)c1/C=C/c1cncc(C(N)=O)c1`, the inhibition in assay [1] was found to be 1.48%; in assay [2], 1.71%; in assay [3], 0.87%; in [4] it was 1.25%; in assay [5] it was 0.56%; in assay [6] it was 5.98%. The inhibition is 27.9% in assay [7]; -2.57% in assay [8]; 2.18% in assay [9]; 2.32% in assay [10]; 11.7% in [11]; 2.21% in assay [12]. The inhibition in assay [13] was 7.09%; in assay [14], 8.73%; in [15] it was 1.85%; in assay [16], 4.97%; in assay [17] it was 20.2%; in assay [18], 2.32%. In addition, the inhibition was 8.96% in assay [19] and 4.83% in assay [20].

For the origin of these results see ChEMBL document CHEMBL1961873, “Compounds: GSK PKIS; Assays: Nanosyn kinase panel” (2012).
